Measured values published in ChEMBL document CHEMBL1201862, “PubChem BioAssay data set” (2004).
The whole screen tested about 52,000 sequences, of which about 3,800 (7.3%) were called active. Cut-off read from the data, not from the text of the source: active = GI50 up to about 1.1 µM and inactive = higher. Not all results are given here. Potency and affinity values are given separately.

These substances were tested on HOP-92.

| Substance | GI50 [µM] |
| --- | --- |
| [Bis(aminomethyl)diethylsilane]tetrachloroplatinum(IV), CHEMBL2146203 | 4.25 |
| [Bis(aminomethyl)dimethylsilane]dichloroplatinum (II), CHEMBL2146201 | 29.4 |
| [Bis(aminomethyl)pentamethylenesilane]dichloropaltinum(II), CHEMBL2146202 | 40.4 |
| [Bis(aminomethyl)dimethylsilane]tetrachloroplatinum(IV), CHEMBL2146190 | 14.4 |
| [Bis(aminomethyl)tetramethylenesilane]dichloropaltinum(II), CHEMBL2146205 | 28.4 |
| mu-(1,7-nanodiamine-N,N')bis-(cis-aminedichloroplatimum (II)), CHEMBL2146215 | 41.8 |
| cis-Bis[[(trimethylsilyl)methyl]amino]tetrachloroplatinum(IV), CHEMBL2146191 | 3.11 |
| [Bis(aminomethyl)pentamethylenesilane]tetrachloropaltinum(IV), CHEMBL2146204 | 24.2 |
| [Bis(aminomethyl)ethylmethylsilane]tetrachloroplatinum(IV), CHEMBL2146192 | 21.3 |
| [Bis(aminomethyl)tetramethylenesilane]tetrachloropaltinum(IV), CHEMBL2146189 | 21.5 |
| CISPLATIN, CHEMBL11359 | 3.74 |
